Records with an inconclusive call do not appear. Unmarked numbers belong to inactive results. The source made the active and inactive calls. Calls follow the shape of the dose curve; as a rule, active = well fitted inhibition curve with a large enough effect; inconclusive = small, poorly fitted or top-dose-only effect, or effect the other way; inactive = no such curve, though single readings can be large or run the other way.

The results in this text go back to PubChem BioAssay AID1724 (National Center for Advancing Translational Sciences (NCATS), 2009).

The nature of this assay: Confirmation Concentration-Response Assay for Inhibitors of the ERK Signaling Pathway using a Homogeneous Screening Assay. The note with it: HEK293 cells, hormone-stimulated phospho-ERK AlphaScreen; series mostly up to 40.9 µM; activity change, negative = inhibition: at the top concentration. The source says: qHTS Assay for Inhibitors of the ERK Signaling Pathway using a Homogeneous Screening Assay
NIH Chemical Genomics Center [NCGC]
NIH Molecular Libraries Screening Centers Network [MLSCN]
Assay Submitter (PI): Dr. Wei Zheng, NCGC/NIH
The Ras/extracellular-signal-regulated kinase (ERK) mitogen activated protein (MAP) kinase signaling pathway (ERK1/2 cascade) plays is a key role in transmitting signals from the cell surface to the nucleus (Nishida and Gotoh 1993; Chang and Karin, 2001). The cascade is initiated by the small G-protein Ras, which recruits Raf […], where activation occurs. Alternatively, this pathway can be activated by elevating intracellular cAMP.
Activation of the ERK pathway is essential in increased cell division and cell survival. Sustained and constitutive activation of the ERK pathway, however, has been linked to uncontrolled cell proliferation, increased cell survival, and tumor progression. Thus, the ERK has been as an attractive target for cancer chemotherapy in the past few years (Sebolt-Leopold and Herrera, 2004). Given its physiological and pathological importance, assessment of ERK phosphorylation has been broadly performed in both basic research and drug discovery. Most assays for the measurement of ERK phosphorylation use the antibody-based detection methods, such as western blot and ELISA. These assays require multiple reagent additions with cell wash steps and are not suitable for high-throughput screening.
The current cell-based ERK phosphorylation assay was performed using AlphaScreen platform. […]
HEK293 cells stably expressing type-1 vasopressin receptor (V1b) were maintained in DMEM medium (Invitrogen, Carlsbad, CA) at 37C under a humidified atmosphere containing 5% CO2 and 95% air. […] The ERK phosphorylation in cells was determined using an AlphaScreen assay kit provided by PerkinElmer. […] AC50 values were determined from concentration-response data modeled with the standard Hill equation. […]
(10) Detect the assay plate in an EnVision plate reader (PerkinElmer) using the AlphaScreen detection mode. […]
As to `N#Cc1c(Cl)c(Cl)c(Cl)c(C#N)c1Cl`, the Potency was 2240 nM (active). For the compound `CC1=CC(=O)c2c(O)cccc2C1=O`, the “activity change, negative = inhibition” value is -128%.

Regarding `O=C1NC(=O)C(=Cc2ccccc2Oc2ccc(F)cc2)C(=O)N1`, the “activity change, negative = inhibition” value is 2.48%.
